Screens (PubChem BioAssay)
hcDAF12 agonist – activates DAF-12 receptor from parasite H. contortus | activation, % at 6.8 µM | HEK293 hcDAF-12 lit1-tk-luc reporter, luminescence; 0% DMSO, 100% Δ7-dafachronic acid | AID 652067 | 1.4% of 370,000 active;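 active means activation above the mean of all tested compounds plus 3 SD, cut at about 5.5% in these data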
SMARCA2 act – activators of SMARCA2 function; activation, % at 9.1 µM; MG213 cells, MMTV-luciferase reporter, dexamethasone, overnight; 1% of 370,000 active; in the data active means activation above about 7.8%
ssDAF-12 act – activates DAF-12 receptor from parasite S. stercoralis. HEK293 ssDAF-12/GRIP1 lit1-tk-luc reporter, luminescence; % of 3 µM dafachronic acid response. activation, % at 6.8 µM. 1% of 370,000 active. AID 652126;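 active means activation above the mean over all tested compounds plus 3 SD, cut at about 0.9% in these data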
hgDAF-12 ag – agonists of H. glycines DAF-12 nuclear receptor | HEK293 GAL4-hgDAF12 UAS-luciferase reporter, agonist luminescence; normalized to butyrate control | activation, % at 6.8 µM | 1.8% of 370,000 active;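 active means activation above a cutoff set at the mean of all screened compounds plus 3 SD, cut at about 10% in these data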
DAX1 inh-1 – blocks DAX1 repression of SF-1 activated StAR promoter | AID 652010 | HEK293T StAR-luciferase reporter, SF-1/DAX-1 repression relief | inhibition, % at 6.8 µM | 1.1% of 370,000 active;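 active means inhibition above the mean over all tested compounds plus 3 SD, cut at about 3.6% in these data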;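 further: higher inhibition means more luminescence from relief of DAX-1 repression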
DAX1 inh-2 – inhibits human nuclear receptor DAX1; P51843; 0.99% of 340,000 active; HEK293 Gal4-DAX1 luciferase reporter, luminescence; inhibition, % at 6.75 µM; AID 504766;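 active means inhibition above the mean over all tested compounds plus 3 SD, cut at about 4.2% in these data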;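 further: inhibition shows as a rise in luminescence from relieved DAX1 repression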
Target sequence (P51843 207-470 limits assumed): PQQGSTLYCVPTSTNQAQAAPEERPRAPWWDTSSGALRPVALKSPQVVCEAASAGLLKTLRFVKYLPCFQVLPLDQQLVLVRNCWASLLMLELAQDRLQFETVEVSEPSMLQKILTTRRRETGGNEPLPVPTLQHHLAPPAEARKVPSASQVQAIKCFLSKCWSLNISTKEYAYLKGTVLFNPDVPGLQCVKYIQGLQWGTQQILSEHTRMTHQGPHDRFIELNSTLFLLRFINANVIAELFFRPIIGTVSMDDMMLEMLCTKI
Of the large screens only hits and unclear results are named; the others gave an inactive call; ! = a repeat was not active. Sampled rows, rich in hits. Any-hit rate of the full collection: about 4.8%.

CC(=O)Nc1ccc2ccccc2c1	none (no result: hcDAF12 agonist, SMARCA2 act, ssDAF-12 act, hgDAF-12 ag, DAX1 inh-1)
O=C(N/N=C/c1ccc(F)cc1)c1cc(-c2ccc3c(c2)OCO3)n[nH]1	DAX1 inh-2 4.6
CC(C)c1ccc(/C=N/NC(=O)C2CCCC2)cc1	hcDAF12 agonist 6.0
COc1ccc(-c2nc3ccccc3nc2-c2ccc(OC)c(OC)c2)cc1OC	none
Cc1nnc(NC2=NCCC2)o1	none
Cc1ccc(C)c(N(C(=O)c2csnn2)C(C(=O)NC2CCCCC2)c2cccnc2)c1 (stereo not given)	DAX1 inh-2 4.4
Cc1noc(C)c1COc1ccccc1C(=O)NCCc1ccc(Cl)cc1	none
O=C(Nc1ccccc1O)c1cc2cc(Br)ccc2oc1=O	ssDAF-12 act 1.1
Clc1ccccc1-c1csc(Nc2cccnc2)n1	none
COc1ccc(O)c(C(=O)c2cnn(-c3ccccc3)c2)c1	none
C=CCc1cccc(CNc2nc3ccccc3n2CC)c1O	none
Cc1ccc(C)c(OCc2nc(-c3cccnc3)no2)c1	none
Cc1ccc(-c2n[nH]c(Cc3ccccc3)n2)cc1	SMARCA2 act 7.9
Nc1ccccc1C(=O)NNc1c2ccccc2nc2ccccc12	hcDAF12 agonist 6.4
Cc1cccc(CN2C(=O)[C@H]3Cc4c([nH]c5ccccc45)C(C)(C)N3C2=O)c1	none
Cc1ccc(NC(=O)CCCCCNS(=O)(=O)c2ccc(C)cc2)cc1	ssDAF-12 act 1.1
O=C(O)c1cccc(NC(=O)c2cccc(S(=O)(=O)N3CCc4ccccc43)c2)c1	DAX1 inh-2 4.6
CC(=O)Nc1ccc(NC(=O)CSc2nnc(NC(=O)C3CC3)s2)cc1	DAX1 inh-2 6.5
CC1CCCCN1S(=O)(=O)c1ccc(C(=O)Nc2ccccc2-c2nc3ccccc3[nH]2)cc1 (stereo not given)	none
CC(Oc1ccccc1)c1nnc(N)s1 (stereo not given)	none
Cc1cccc(C)c1NC(=O)CN1CCCC1	DAX1 inh-2 4.5
COc1ccccc1N(C)S(=O)(=O)c1ccc(C(=O)NCc2ccccc2CN2CCCC2)cc1	DAX1 inh-1 4.2
Cc1ccc(N=Nc2ccc3ccccc3c2O)cc1	none
CCOc1ccc(C(=O)NC2C(=O)N3C(C(=O)O)=C(COC(C)=O)CSC23)cc1OCC (stereo not given)	DAX1 inh-1 4.4
Cc1nc(NC(=O)c2cccc(Cl)c2)sc1C(=O)N1CCCCC1	hgDAF-12 ag 11
O=C(c1cccc(F)c1)N1CCN(c2cccc(C(F)(F)F)c2)CC1	none
CC(C)Nc1cc(C(C)(C)C)nc2c(-c3ccccc3)cnn12	DAX1 inh-2 6.0
CCSc1nnc(NC(=O)c2cc(C)oc2C)s1	none
CCc1ccc(-c2ccc(SCC(=O)NC3CCCC3)nn2)cc1	none
CC(C)C(C(=O)Nc1sc2c(c1C#N)CCCCC2)N1C(=O)c2ccccc2C1=O (stereo not given)	none
O=C(O)c1ccccc1Cc1ccc2c(c1)CCCC2	none
Cc1ccc(S(=O)(=O)Nc2nc(C)cc(NN)n2)cc1	none
COc1cccc(-c2ccc(=O)n(CC(=O)NCCN3CCOCC3)n2)c1	ssDAF-12 act 0.9
CN(C(=O)c1cccc(NC(=O)Cc2ccc(NC(=O)C3CCN(C(=O)c4ccccc4)CC3)cc2)c1)C1CC1	none
COc1ccc(NC(=O)c2ccco2)cc1NC(=O)c1c(OC)cccc1OC	none
Nc1nc(SCc2ccccc2)sc1C(=O)N1CCCCC1	hgDAF-12 ag 10.6
COc1ccc(C(=O)C(=NN)c2ccccc2)cc1	hgDAF-12 ag 12
Cc1ccc(NC(=O)Cn2c(O)c(N=NC(=O)c3cc4ccccc4cc3O)c3ccccc32)cc1	none
COc1cc2c(cc1OC)CN(C(=O)/C=C/c1cc(OC)c(OC)c(OC)c1)CC2	none
CCCCNC(=O)C1c2ccccc2OCC(=O)N1CCc1c[nH]c2ccccc12 (stereo not given)	none (no result: DAX1 inh-2)
Cc1cccc(C(=O)N[C@H](C(=O)Nc2cccc(S(=O)(=O)N3CCCC3)c2)C(C)C)c1	none
CC(=O)Nc1ccc(Cl)cc1C(=O)O	ssDAF-12 act 0.9
O=C(Nc1cccc(C(=O)N2CCCC2)c1)C1CCCCC1	none
CCn1c(O)c(C2=c3ccccc3=NC2=O)c2cc(Br)ccc21	ssDAF-12 act 1.0 (no result: DAX1 inh-2)
CC(=O)N1CCN(Cc2nc3cc(NC(=O)COc4ccccc4)ccc3n2C)CC1	none
COc1ccc(N(CC(=O)Nc2ccc3c(c2)OCCO3)S(=O)(=O)c2c(C)noc2C)cc1	none
Cc1ccc(C(CC(=O)N2CCCCC2)c2ccccc2)c(O)c1C (stereo not given)	ssDAF-12 act 1.6
CN1C(=O)c2ccc(C(=O)NC3CCCCC3)cc2C1=O	ssDAF-12 act 1.0
CCCc1nc2ccc(C(=O)OC)cn2c1Cc1ccccc1	ssDAF-12 act 1.0 (no result: DAX1 inh-2)
COc1ccc(OC)c2[nH]c(=O)c(CCNC(=O)COc3ccccc3)cc12	none
Nc1nc(CSc2ncn(-c3ccccc3)n2)cs1	none (no result: hcDAF12 agonist, SMARCA2 act, ssDAF-12 act, hgDAF-12 ag, DAX1 inh-1)
CC(C)C(NC(=O)c1ccccc1)c1nnc(SCC(=O)Nc2nccs2)n1C (stereo not given)	none
CCc1ccc(C(=O)/C=C/Nc2ccc(S(=O)(=O)Nc3onc(C)c3C)cc2)cc1	hgDAF-12 ag 11.4
O=c1c(Cl)c(N2CCOCC2)cnn1-c1nc2ccccc2[nH]1	DAX1 inh-1 4.2
Cc1cccc(C(=O)NC(=S)N2CCN(C)CC2)c1	none
C=CCNc1oc(/C=C/c2ccccc2)nc1C#N	ssDAF-12 act 0.9, DAX1 inh-1 3.9
Cc1cc(C(=O)Nc2ccc3[nH]ccc3c2)no1	hgDAF-12 ag 11
COC(=O)c1cc(S(=O)(=O)NCc2cccc(OC)c2)cn1C	DAX1 inh-2 5.3
O=C1CCCC(O)=C1C=Nc1ccc(O)cc1	none
O=C(Oc1ccccc1N1C(=O)C2CC=CCC2C1=O)c1ccc(Br)cc1 (stereo not given)	ssDAF-12 act 1.2
O=C(CCc1ccccc1)Nc1ccc(NC(=O)c2ccco2)cc1	none
CCc1ccc(Nc2nc(C)cc(C)n2)cc1	hgDAF-12 ag 10.7
CCOC(=O)C1CCCN(c2c(NCC3CCCO3)c(=O)c2=O)C1 (stereo not given)	none
Fc1ccc(C(c2nnnn2C2CCCC2)N(Cc2ccco2)CC2CCCO2)cc1 (stereo not given)	none
CN(C)c1ccc(-c2nnc(SCC3CCCO3)n2C)cc1 (stereo not given)	DAX1 inh-2 4.8
Cc1nnc2sc(-c3ccc(N(C)C)cc3)nn2c1=O	hgDAF-12 ag 12
O=C(Nc1ccccc1)n1ccc(-c2ccc(-n3ccnc3)cc2)n1	hgDAF-12 ag 12.1 (no result: DAX1 inh-2)
